Screening results as filed in PubChem.
hgDAF-12 ag – hgDAF-12 agonism, primary luciferase screen. HEK293 GAL4-hgDAF12 UAS-luciferase reporter, agonist luminescence; normalized to butyrate control. activation, % at 6.8 µM. 370,000 tested, 1.8% active. AID 687014;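 active = activation above a cutoff set at the mean of all screened compounds plus 3 SD, cut at about 10% in these data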;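 note: 0% = DMSO wells and 100% = sodium butyrate wells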
NR1D1 modulator – Rev-erb alpha (human) modulation; 370,000 tested, 0.79% active; Rev-erbα–FITC-DNA binding, fluorescence polarization, 90 min; P20393; activity, % at 10 µM;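 active = activity above about 14%, limit read from the data; passing the limit was not always enough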;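 note: 0% = DMSO wells with 35 nM protein and 100% = DMSO wells with 750 nM protein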
hcDAF12 agonist – H. contortus DAF-12 activation, primary screen. HEK293 hcDAF-12 lit1-tk-luc reporter, luminescence; 0% DMSO, 100% Δ7-dafachronic acid. activation, % at 6.8 µM. 370,000 tested, 1.4% active. AID 652067;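 active = activation above the mean of all tested compounds plus 3 SD, cut at about 5.5% in these data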;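 note: 100% = response to 3 µM Δ7-dafachronic acid high control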
ssDAF12 agonist – activates DAF-12 receptor from parasite S. stercoralis. HEK293 ssDAF-12/GRIP1 lit1-tk-luc reporter, luminescence; % of 3 µM dafachronic acid response. AID 652126. 370,000 tested, 1% active. activation, % at 6.8 µM;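 active = activation above the mean over all tested compounds plus 3 SD, cut at about 0.9% in these data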;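 note: 0% = DMSO-only wells and 100% = 3 µM delta7-dafachronic acid wells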
DAX1 inh-1 – inhibitors of human orphan nuclear receptor DAX1 (NR0B1); P51843; 340,000 tested, 0.99% active; inhibition, % at 6.75 µM; HEK293 Gal4-DAX1 luciferase reporter, luminescence;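 active = inhibition above the mean over all tested compounds plus 3 SD, cut at about 4.2% in these data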;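 note: 0% = DAX1-transfected cells with DMSO and 100% = empty-vector control cells with DMSO; inhibition shows as a rise in luminescence from relieved DAX1 repression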
Target sequence (P51843 207-470 limits assumed): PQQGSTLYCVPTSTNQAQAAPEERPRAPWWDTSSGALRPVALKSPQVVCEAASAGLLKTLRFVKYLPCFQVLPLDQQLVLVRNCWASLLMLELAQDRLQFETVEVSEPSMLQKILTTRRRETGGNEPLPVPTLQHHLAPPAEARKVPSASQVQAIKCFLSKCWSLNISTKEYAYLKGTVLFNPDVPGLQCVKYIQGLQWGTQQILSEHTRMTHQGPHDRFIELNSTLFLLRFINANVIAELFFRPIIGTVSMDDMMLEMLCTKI
DAX1 inh-2 – inhibitors of DAX1 repression of SF-1 activated StAR promoter | HEK293T StAR-luciferase reporter, SF-1/DAX-1 repression relief | inhibition, % at 6.8 µM | 370,000 tested, 1.1% active;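 active = inhibition above the mean over all tested compounds plus 3 SD, cut at about 3.6% in these data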;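 note: 0% = DAX-1 cells with DMSO and 100% = cells lacking DAX-1 with DMSO; higher inhibition means more luminescence from relief of DAX-1 repression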
The depositor's hits bear a star; · = no result shown. The list is not random: actives were taken first. Their share in the collection is about 4.8%.

SMILES	hgDAF-12 ag	NR1D1 modulator	hcDAF12 agonist	ssDAF12 agonist	DAX1 inh-1	DAX1 inh-2
C[C@H](O)[C@@H]1C(=O)N2CCc3c([nH]c4c(-c5ccc6c(c5)OCO6)cccc34)[C@@H]2C[C@@H]1N(C)C(=O)c1ccccc1F	2	6	-4	-1	·	-2
Cc1ccc(-c2onc3ccc(C4(C)OCCO4)cc23)cc1	-1	-3	-2	-1	0	0
COc1ccc(CCNC(=O)CSc2nc3[nH]ncc3c(=O)n2-c2ccc(C)c(Cl)c2)cc1OC	0	-1	2	1.8*	1	-3
COc1ccccc1/C=C/C=N/NC(=O)c1ccccn1	13*	3	1	0	4	4.1*
COc1ccccc1C(CNC(=O)c1cccc(S(=O)(=O)NCc2ccccc2)c1)N(C)C (stereo unspecified)	0	3	0	-1	4.8*	0
CCc1ccc(NC(=O)c2cccc(C(=O)Nc3ccc(CC)cc3)n2)cc1	1	-5	3	-1	-2	0
CSc1nnc2c(n1)c(C)nn2-c1ccc(C)cc1	4	0	5	1.3*	2	0
O=C(O)c1ccc(COc2ccc3ccccc3c2/C=C2/NC(=O)N(c3ccccc3)C2=O)cc1	-2	1	2	1.0*	-1	1
O=C(Nc1nc2ncccn2c1-c1ccc(F)c(F)c1)C1CC1	4	-2	-1	-1	·	0
C#CCCC(=O)O[C@H]1CCC[C@@]2(C(=O)N(Cc3ccccc3)c3ccccc32)[C@H]1NC(=O)CCc1ccccc1	-2	-2	-3	0	·	0
Cc1ccc2nc(NC(=O)COC(=O)c3ccco3)sc2c1	9	1	5.8*	0	1	2
CN(C(=O)c1cc2sccc2n1C)C1CCCCC1	12*	-5	3	-1	1	1
Cc1ccccc1CN1[C@@H](C)[C@H](c2ccccc2)Oc2cccc(NCCc3ccccc3)c2S1(=O)=O	1	7	0	-1	·	-1
O=C(NCc1ccccc1)[C@H]1CCCN1C(=O)[C@H]1CCCN1C(=O)c1ccc(F)cc1F	1	2	-1	0	·	1
COc1cc2c(cc1NC(=O)C(C)OC(=O)/C=C/c1ccc(OC(F)F)cc1)oc1ccccc12 (stereo unspecified)	9	2	8.2*	0	2	0
CN(C)S(=O)(=O)N1C(=O)c2ccccc2C1=O	1	-5	0	-2	3	0
COc1ccc(NC(=O)C(c2ccc(OC)cc2)n2c(=O)c(-c3cc4ccccc4[nH]3)nc3ccccc32)cc1 (stereo unspecified)	-1	-8	3	0	·	-1
Fc1ccccc1Nc1nc2ccccc2n2nnnc12	5	-11	1	1.1*	1	0
O=C(N/N=C/c1ccc(O)c(O)c1)N/N=C/c1ccc(O)c(O)c1	9	-23	7.3*	0	1	1
COc1cccc(/C(O)=C2/C(=O)C(=O)N(CCN(C)C)C2c2ccccn2)c1 (stereo unspecified)	0	5	0	-1	1	0
CCOC(=O)N1CCN(C(=O)COc2cc(=O)n(CC)c3ccccc23)CC1	0	-1	-1	-1	8.2*	0
Nc1nc2n(n1)C(=O)CC(c1ccccc1)N2 (stereo unspecified)	-6	-2	-1	-2	0	3.7*
COc1ccc(Nc2nc3ccc(OC)cc3s2)cc1	12*	0	0	-1	1	1
O=C(Nc1cccc(Cl)c1)c1ccccc1NC(=O)C1CCCCC1C(=O)O (stereo unspecified)	11*	1	2	0	1	0
CCOc1ccc(/C=N/NC(=O)c2ccoc2C)cc1OC	9	-3	1	0	1	3
COc1cccc(/C=C2\SC(=S)N(N3C(=O)CCCC3=O)C2=O)c1	0	-2	-1	-1	5.7*	0
CS(=O)(=O)N1CCC(C(=O)NCC2COc3ccccc3O2)CC1 (stereo unspecified)	-1	3	-2	-1	·	0
Cc1cccc(C(=O)Nc2c(-c3ccccc3)nc3ncccn23)c1	3	2	-2	0	·	-2
Cc1cc(C(=O)Nc2nccs2)c2cc(F)ccc2n1	3	-2	2	0	0	1
